# Assay outcomes deposited in PubChem by several laboratories.
# Sampled rows, rich in hits. Any-hit rate of the full collection: about 4.1%.
# Jurkat NFkB inh: inhibitors of the PMA/ionomycin-induced NF-kB reporter in Jurkat cells | AID 435003 | hit rate 0.53% among 330,000 | inhibition, % at 4 µM | PMA/ionomycin-induced NF-kB luciferase reporter, luminescence; in the data active = inhibition above about 50%
# 697 NFkB inh: lowers PMA/ionomycin-induced NF-kB signal in 697 B cells; 697 B-cell NF-kB luciferase reporter, 16 h; inhibition, % at 4 µM; hit rate 0.33% among 330,000; AID 435022; in the data active = inhibition above about 35%
# Gli-Sufu block: Gli-Sufu pathway antagonism. Sufu-KO-LIGHT fibroblasts, Gli luciferase reporter luminescence. hit rate 0.74% among 340,000. inhibition, % at 5 µM;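 active = inhibition above about 55%, limit read from the data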;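 also: 0% = DMSO-treated cells and 100% = wells with medium but no cells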
# KLF5 inhibitor: inhibitors of KLF5 expression | DLD-1 KLF5 promoter-luciferase reporter, luminescence | hit rate 0.23% among 290,000 | inhibition, % at 5 µM;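 active = inhibition above a per-plate limit of that plate's mean compound inhibition plus 3 SD, cut at about 60% in these data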;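 also: 0% = DMSO wells and 100% = LY294002 at 200 µM; higher means less KLF5 promoter-driven luciferase light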
# aSyn 5UTR inh: 5' untranslated region of α-synuclein, MLPCN primary screen; inhibition, % (tested at 7.5 µM); alpha-synuclein 5'UTR reporter, inhibitor activity; hit rate 0.82% among 300,000; in the data active = inhibition above about 60%;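 also: H4 neuroglioblastoma cells stably carrying SNCA 5'UTR luciferase fusion; 0% = DMSO wells and 100% = positive control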
# Mdm2-MdmX inh: disrupts the human Mdm2-MdmX interaction | O15151+Q00987 | SaOS-2 split-luciferase Mdm2/MdmX complementation, luminescence | inhibition, % at 8 µM | hit rate 3% among 330,000 | AID 485346;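 active = inhibition of at least 50% at 8 µM in the primary screen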
# Target sequence (O15151 whole entry, looked up): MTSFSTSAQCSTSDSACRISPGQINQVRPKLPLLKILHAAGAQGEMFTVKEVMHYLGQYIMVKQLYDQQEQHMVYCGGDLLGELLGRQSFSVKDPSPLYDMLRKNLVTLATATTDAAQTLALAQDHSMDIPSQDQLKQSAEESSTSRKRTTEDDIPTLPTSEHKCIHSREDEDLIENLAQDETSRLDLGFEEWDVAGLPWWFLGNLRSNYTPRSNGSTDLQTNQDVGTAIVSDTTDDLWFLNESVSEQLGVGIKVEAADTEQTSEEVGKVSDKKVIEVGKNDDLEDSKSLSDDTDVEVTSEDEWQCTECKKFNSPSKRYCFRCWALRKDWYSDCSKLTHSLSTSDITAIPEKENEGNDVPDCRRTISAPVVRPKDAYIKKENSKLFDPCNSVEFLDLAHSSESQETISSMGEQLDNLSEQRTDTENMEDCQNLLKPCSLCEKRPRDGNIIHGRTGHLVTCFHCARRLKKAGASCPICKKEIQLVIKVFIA
# Target sequence (Q00987 whole entry, looked up): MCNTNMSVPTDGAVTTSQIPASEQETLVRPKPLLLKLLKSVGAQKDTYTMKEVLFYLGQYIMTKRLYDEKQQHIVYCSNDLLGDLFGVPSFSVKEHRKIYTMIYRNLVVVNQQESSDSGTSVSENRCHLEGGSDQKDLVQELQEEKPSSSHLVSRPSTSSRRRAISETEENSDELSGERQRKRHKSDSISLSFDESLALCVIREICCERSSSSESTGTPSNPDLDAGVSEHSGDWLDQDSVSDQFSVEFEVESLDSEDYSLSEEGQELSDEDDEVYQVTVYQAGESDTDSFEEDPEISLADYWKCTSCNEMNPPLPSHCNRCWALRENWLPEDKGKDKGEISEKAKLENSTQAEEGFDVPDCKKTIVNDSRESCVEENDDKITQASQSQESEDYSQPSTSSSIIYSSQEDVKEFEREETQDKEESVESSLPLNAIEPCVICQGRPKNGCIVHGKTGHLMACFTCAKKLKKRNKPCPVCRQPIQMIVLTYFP
# Jurkat NFkB conf: inhibitors of the PMA/ionomycin-induced NF-kB reporter in Jurkat cells, retest | shares compounds with Jurkat NFkB inh | inhibition, % at 4 µM | hit rate 27% among 2,700 | AID 435020 | Jurkat NF-kB luciferase, 16 h;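 active = inhibition reaching about 45% at 4 µM in either replicate, limit read from the data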;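 also: plate controls were PMA/ionomycin stimulated DMSO wells for no effect and unstimulated DMSO wells for full effect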
# 697 NFkB conf: inhibitors of the PMA/ionomycin-induced NF-kB reporter in 697 B cells, retest; AID 449746; 697 B-cell NF-kB luciferase, 16 h; hit rate 35% among 2,000; shares compounds with 697 NFkB inh; inhibition, % at 4 µM; in the data active = inhibition mostly above about 28%, no sharp cut-off; inactive = mostly below about 22%
# Mdm2-MdmX conf: confirmation of human Mdm2/MdmX interaction inhibitors; AID 489028; shares compounds with Mdm2-MdmX inh; inhibition, % at 8 µM; Mdm2-MdmX binding, luminescent assay; hit rate 55% among 10,000; in the data active = inhibition above about 40%
# FLuc counter: counter-screen for Mdm2/MdmX inhibitors: full-length luciferase | shares compounds with Mdm2-MdmX inh | SaOS-2 full-length luciferase counterscreen, luminescence | inhibition, % at 8 µM | hit rate 77% among 6,200 | AID 504607;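 active = mean inhibition at 8 µM reaching about 37%, which flags the compound as non-specific, limit read from the data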;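 also: p53-null SaOS-2 cells with luciferase driven by a doxycycline-inducible promoter; compound on cells about two nights before reading with doxycycline added after day one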
# Active calls of the source: *; i = inactive; · = no result given.
SMILES,Jurkat NFkB inh,697 NFkB inh,Gli-Sufu block,KLF5 inhibitor,aSyn 5UTR inh,Mdm2-MdmX inh,Jurkat NFkB conf,Mdm2-MdmX conf,FLuc counter,others
O=C(N/N=C/c1ccc([N+](=O)[O-])o1)c1cc(-c2ccc(-c3ccccc3)cc2)nc2ccccc12,-177.5,i,-70.2,32.1,76.1*,63.8*,-84.6,57.2*,83.7*,697 NFkB conf=i
CCCOCCOC(=O)c1[nH]c2c(c1C)C(=O)CC(c1cc(OC)ccc1OC)C2 (stereo not given),71.7*,-45.6,5.6,14.0,20.2,59.4*,35.3,52.1*,83.2*,
Cc1ccsc1/C=N/NC(=O)c1cc(-c2ccncc2)nc2ccccc12,58.2*,23.6,44.9,61.2,67.4*,57.5*,55.5*,59.6*,58.0*,
CCOC(=O)Nc1nc(-c2ccccc2)c(C(=O)c2ccccc2)s1,51.4*,-6.9,49.3,55.4,116.7*,60.8*,49.9*,51.1*,90.7*,
CCOc1cc(CNc2ccc3c(c2)OCCO3)cc(Br)c1OC,58.7*,2.7,0.4,50.3,95.4*,75.7*,14.7,73.0*,65.5*,
Fc1ccc(-c2csc(Nc3ccccn3)n2)cc1,-169.4,-263.7,1.2,-278.4,-77.0,-183.1,-74.4,·,·,697 NFkB conf=-215.6
COc1ccc(CN(C(=O)/C=C/C(=O)c2ccc(OC)cc2O)C(C(=O)NC2CCCCC2)c2ccncc2)cc1 (stereo not given),5.0,10.1,10.2,7.2,13.5,-17.0,·,·,·,
COc1ccccc1NC(=O)CSc1nnc(-c2ccc(C)cc2)o1,-162.5,-141.2,-70.2,-116.6,19.9,-189.5,-90.7,·,·,
Cc1cc(-c2ccc(S(=O)(=O)N(C)c3ccc(C)c(C)c3)s2)on1,57.4*,-56.1,26.0,32.2,-0.1,56.4*,40.2,54.3*,46.6*,
CNc1ccc(/C=C(\C#N)c2ccccn2)cc1[N+](=O)[O-],-194.7,-59.1,-40.7,-17.6,-156.9,8.0,-50.5,·,·,
O=S1(=O)C=C(Sc2nnc(-c3ccccc3)o2)c2ccccc21,89.5*,-43.7,-2.5,-11.5,-117.5,80.1*,65.2*,99.8*,50.4*,
COC(=O)Nc1ccc(S(=O)(=O)N2c3ccccc3CCC2C)cc1 (stereo not given),53.3*,-85.4,10.0,31.1,27.2,58.3*,38.2,62.8*,59.7*,
CCOc1ccc2nc(NC(=O)Nc3cccs3)sc2c1,-166.6,-168.7,-108.4,7.7,-102.7,-159.6,-127.7,·,·,
COc1ccc2cc(C(N)=O)/c(=N\NC(=O)c3ccccc3)oc2c1,-60.5,-42.5,-9.7,-9.6,54.6,44.8,·,·,·,
C(=C\c1ccco1)/c1nc2ccccc2[nH]1,11.2,-2.8,·,-46.9,-140.6,-30.0,·,·,·,
Cn1cc(Cl)c(C(=O)Nc2nc3ccccc3s2)n1,-88.8,-255.6,-91.1,-159.0,-29.6,-26.9,·,·,·,697 NFkB conf=-266.9
COc1ccc(NC(=O)CN(C)C(=O)c2c(-c3ccccc3Cl)noc2C)cc1,0.7,12.5,-8.6,·,-3.9,9.0,·,·,·,
CC[n+]1c(/C=C/N(C)c2ccccc2)n(-c2ccccc2)c2ccc(-c3nc4ccccc4s3)cc21,97.6*,54.5*,90.7*,29.2,120.4*,100.3*,91.0*,94.5*,15.1,697 NFkB conf=83.0*
Cc1nc(/C=C/c2ccccc2)[nH]c(=O)c1-c1ccccc1,6.4,-253.7,-106.2,-120.7,-15.4,-10.1,·,·,·,697 NFkB conf=-162.8
Cc1cc(C)nc(SCc2ccc(C(=O)N/N=C3\CCCC(=O)C3)cc2)n1,3.9,18.1,19.5,13.2,-16.7,-1.9,·,·,·,
CCN1CCN(Cc2ccc(NC(=O)c3ccc(C)c(NC(=O)C(=O)c4c[nH]c5ccccc45)c3)cc2C(F)(F)F)CC1,95.3*,0.3,26.9,-28.0,111.6*,100.3*,23.6,93.0*,30.8,
Cc1c(C(=O)N/N=C/c2ccc(N(C)C)cc2)[nH]c2ccc(Cl)cc12,50.4*,13.0,27.5,-20.9,73.5*,64.7*,0.1,51.3*,69.2*,
